# Laboratory results published in ChEMBL document CHEMBL2218924, “A broad activity screen in support of a chemogenomic map for kinase signalling research and drug discovery” (Biochem J, 2013).
# Assays:
# [1] = target: T1, Ephrin type-B receptor 1 (Homo sapiens) (UniProt P54762); conditions: at 10 µM
# T1 sequence (whole entry): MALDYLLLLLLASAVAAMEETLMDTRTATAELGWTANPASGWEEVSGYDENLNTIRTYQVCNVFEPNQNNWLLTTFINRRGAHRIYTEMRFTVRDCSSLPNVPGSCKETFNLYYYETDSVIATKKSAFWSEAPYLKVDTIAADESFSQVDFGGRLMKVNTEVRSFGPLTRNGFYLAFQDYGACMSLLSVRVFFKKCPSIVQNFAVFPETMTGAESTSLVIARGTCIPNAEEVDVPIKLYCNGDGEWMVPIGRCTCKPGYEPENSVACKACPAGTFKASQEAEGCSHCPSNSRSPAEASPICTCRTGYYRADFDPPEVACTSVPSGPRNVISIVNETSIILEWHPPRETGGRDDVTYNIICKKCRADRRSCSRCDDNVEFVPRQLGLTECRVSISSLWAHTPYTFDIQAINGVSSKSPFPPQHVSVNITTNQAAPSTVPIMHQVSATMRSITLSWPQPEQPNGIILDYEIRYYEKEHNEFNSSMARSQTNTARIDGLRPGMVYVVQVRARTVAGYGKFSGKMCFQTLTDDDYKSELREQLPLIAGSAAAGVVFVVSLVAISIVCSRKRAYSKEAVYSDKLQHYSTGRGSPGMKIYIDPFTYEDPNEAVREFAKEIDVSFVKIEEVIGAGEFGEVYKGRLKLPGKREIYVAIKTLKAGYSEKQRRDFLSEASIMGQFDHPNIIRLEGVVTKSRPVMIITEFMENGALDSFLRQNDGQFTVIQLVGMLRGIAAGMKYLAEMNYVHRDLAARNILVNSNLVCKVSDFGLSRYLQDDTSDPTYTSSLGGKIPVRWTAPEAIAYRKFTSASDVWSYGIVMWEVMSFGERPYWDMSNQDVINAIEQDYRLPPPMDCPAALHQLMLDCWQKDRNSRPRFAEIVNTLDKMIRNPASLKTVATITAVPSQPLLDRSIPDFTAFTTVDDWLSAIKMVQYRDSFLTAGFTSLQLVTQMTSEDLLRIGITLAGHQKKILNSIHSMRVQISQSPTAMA
# [2] = target: T2, Ephrin type-B receptor 2 (Homo sapiens) (UniProt P29323); conditions: at 1 µM
# T2 sequence (whole entry): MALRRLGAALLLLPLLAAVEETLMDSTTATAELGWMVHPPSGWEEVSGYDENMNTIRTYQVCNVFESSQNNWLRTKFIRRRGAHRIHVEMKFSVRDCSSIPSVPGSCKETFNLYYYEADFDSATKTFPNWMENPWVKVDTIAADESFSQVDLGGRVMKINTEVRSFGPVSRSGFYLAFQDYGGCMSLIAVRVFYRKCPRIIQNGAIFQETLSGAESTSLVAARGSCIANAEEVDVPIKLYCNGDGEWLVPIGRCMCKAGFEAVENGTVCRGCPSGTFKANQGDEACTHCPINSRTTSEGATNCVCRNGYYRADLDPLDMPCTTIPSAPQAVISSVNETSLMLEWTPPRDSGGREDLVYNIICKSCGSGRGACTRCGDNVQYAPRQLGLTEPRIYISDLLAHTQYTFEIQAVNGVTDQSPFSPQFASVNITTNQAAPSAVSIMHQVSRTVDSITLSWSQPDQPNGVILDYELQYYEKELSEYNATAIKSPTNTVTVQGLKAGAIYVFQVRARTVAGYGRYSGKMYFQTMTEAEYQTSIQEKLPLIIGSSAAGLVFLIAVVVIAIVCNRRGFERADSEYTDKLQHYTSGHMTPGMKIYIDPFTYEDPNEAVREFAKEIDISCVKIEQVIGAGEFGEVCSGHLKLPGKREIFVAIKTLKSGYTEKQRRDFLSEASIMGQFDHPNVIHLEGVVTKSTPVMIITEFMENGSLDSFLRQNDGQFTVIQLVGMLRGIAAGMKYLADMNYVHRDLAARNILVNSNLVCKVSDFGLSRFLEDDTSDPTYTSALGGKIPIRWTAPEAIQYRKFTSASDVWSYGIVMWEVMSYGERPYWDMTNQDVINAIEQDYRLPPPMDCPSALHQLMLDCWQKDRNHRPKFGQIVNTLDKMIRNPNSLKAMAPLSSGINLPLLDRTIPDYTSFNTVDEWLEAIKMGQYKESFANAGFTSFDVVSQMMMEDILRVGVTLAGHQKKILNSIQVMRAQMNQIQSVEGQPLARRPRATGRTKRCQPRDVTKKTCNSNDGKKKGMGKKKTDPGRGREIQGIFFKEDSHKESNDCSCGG
# [3] = target: T2, Ephrin type-B receptor 2 (Homo sapiens); conditions: at 10 µM
# [4] = target: T3, Ephrin type-B receptor 3 (Homo sapiens) (UniProt P54753); conditions: at 1 µM
# T3 sequence (whole entry): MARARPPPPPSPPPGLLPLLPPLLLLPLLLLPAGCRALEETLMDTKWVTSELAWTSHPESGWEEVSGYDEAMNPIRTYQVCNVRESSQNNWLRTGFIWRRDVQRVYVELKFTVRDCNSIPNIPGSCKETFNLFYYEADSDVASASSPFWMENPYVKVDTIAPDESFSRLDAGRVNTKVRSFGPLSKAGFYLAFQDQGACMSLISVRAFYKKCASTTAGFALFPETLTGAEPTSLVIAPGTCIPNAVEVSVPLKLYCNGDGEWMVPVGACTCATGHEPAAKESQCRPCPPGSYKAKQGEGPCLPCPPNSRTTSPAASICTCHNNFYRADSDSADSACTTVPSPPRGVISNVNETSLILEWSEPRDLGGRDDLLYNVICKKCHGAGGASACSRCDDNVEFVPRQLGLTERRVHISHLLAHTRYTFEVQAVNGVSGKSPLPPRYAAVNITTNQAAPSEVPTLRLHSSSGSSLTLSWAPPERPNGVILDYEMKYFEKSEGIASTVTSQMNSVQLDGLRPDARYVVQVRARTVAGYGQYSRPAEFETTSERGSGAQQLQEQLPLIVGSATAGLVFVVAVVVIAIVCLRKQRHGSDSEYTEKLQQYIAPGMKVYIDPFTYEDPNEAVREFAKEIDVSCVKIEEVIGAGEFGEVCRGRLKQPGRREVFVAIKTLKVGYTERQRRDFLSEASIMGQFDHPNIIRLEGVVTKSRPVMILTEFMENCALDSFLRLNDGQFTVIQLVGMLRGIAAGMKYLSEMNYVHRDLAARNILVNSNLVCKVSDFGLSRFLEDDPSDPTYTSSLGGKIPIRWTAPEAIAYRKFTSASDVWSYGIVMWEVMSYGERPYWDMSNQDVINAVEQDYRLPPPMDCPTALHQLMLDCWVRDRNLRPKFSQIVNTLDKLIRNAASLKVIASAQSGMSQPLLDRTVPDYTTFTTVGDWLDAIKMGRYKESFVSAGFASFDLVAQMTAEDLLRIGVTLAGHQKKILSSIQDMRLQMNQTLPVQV
# [5] = target: T3, Ephrin type-B receptor 3 (Homo sapiens); conditions: at 10 µM
# [6] = target: T4, Ephrin type-B receptor 4 (Homo sapiens) (UniProt P54760); conditions: at 1 µM
# T4 sequence (whole entry): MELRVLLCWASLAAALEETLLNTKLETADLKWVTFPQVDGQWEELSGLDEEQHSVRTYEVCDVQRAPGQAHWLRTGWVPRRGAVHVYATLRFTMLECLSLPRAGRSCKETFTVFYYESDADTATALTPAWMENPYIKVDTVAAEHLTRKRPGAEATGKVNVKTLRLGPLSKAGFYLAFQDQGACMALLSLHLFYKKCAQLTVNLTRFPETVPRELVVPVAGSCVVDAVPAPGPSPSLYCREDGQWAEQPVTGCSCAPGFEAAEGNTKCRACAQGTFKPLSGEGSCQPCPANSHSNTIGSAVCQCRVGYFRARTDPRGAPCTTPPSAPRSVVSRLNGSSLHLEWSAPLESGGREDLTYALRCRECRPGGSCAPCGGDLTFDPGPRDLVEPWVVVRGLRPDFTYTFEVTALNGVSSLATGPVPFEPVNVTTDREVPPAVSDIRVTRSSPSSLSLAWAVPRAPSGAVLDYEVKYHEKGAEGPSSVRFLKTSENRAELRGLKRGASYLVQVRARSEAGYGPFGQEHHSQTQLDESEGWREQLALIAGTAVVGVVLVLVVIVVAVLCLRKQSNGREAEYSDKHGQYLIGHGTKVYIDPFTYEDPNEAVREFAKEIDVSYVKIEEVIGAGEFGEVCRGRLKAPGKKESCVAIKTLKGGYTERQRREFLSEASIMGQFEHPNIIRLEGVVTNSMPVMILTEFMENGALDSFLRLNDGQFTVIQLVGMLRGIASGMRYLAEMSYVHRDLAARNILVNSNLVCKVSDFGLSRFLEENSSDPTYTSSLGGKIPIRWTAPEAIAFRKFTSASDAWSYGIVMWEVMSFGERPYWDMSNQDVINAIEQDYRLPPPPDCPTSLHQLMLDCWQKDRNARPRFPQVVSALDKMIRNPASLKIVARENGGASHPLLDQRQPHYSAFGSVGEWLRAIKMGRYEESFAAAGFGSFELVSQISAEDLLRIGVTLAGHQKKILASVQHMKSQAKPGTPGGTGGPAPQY
# [7] = target: T4, Ephrin type-B receptor 4 (Homo sapiens); conditions: at 10 µM
# [8] = target: Receptor tyrosine-protein kinase erbB-4 (Homo sapiens) (UniProt Q15303); conditions: at 1 µM
# Receptor tyrosine-protein kinase erbB-4 (Homo sapiens), sequence (Q15303 whole entry): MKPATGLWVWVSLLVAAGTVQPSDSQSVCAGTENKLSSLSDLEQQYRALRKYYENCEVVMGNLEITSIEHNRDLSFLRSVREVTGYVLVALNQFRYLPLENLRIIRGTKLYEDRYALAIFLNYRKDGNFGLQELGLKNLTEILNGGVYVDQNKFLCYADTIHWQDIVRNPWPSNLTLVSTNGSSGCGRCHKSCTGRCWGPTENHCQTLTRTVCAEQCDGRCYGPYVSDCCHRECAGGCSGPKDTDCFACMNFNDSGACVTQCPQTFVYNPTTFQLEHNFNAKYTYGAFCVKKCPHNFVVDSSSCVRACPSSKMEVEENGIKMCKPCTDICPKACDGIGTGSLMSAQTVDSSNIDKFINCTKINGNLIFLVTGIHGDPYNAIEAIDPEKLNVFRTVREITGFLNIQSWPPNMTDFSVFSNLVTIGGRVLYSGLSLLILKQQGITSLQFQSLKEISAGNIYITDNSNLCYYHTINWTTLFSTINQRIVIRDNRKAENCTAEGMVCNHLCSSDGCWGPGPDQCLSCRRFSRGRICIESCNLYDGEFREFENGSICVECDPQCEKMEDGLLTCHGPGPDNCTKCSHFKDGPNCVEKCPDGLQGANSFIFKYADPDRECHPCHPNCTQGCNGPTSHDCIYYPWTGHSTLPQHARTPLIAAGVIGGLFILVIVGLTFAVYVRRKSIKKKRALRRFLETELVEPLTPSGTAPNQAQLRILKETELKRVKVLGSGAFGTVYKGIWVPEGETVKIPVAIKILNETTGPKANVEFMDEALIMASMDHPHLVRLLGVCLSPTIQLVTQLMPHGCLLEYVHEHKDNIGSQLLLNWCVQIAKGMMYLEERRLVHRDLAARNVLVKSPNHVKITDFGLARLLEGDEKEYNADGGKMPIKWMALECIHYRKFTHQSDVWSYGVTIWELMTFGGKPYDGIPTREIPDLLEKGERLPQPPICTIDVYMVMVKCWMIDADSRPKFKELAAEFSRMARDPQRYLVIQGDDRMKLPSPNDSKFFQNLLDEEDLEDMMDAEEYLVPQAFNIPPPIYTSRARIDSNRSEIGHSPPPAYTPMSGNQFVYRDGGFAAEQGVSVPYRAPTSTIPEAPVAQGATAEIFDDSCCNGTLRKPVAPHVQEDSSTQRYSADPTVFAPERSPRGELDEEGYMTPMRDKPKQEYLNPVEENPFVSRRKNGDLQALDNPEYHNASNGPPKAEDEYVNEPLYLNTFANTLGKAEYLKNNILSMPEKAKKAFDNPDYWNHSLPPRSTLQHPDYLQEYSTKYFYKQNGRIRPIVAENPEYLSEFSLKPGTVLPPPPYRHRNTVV
# [9] = target: Receptor tyrosine-protein kinase erbB-4 (Homo sapiens) (UniProt Q15303); conditions: at 10 µM
# [10] = target: Focal adhesion kinase 1 (Homo sapiens) (UniProt Q05397); conditions: at 1 µM
# Focal adhesion kinase 1 (Homo sapiens), sequence (Q05397 2-1052 limits assumed): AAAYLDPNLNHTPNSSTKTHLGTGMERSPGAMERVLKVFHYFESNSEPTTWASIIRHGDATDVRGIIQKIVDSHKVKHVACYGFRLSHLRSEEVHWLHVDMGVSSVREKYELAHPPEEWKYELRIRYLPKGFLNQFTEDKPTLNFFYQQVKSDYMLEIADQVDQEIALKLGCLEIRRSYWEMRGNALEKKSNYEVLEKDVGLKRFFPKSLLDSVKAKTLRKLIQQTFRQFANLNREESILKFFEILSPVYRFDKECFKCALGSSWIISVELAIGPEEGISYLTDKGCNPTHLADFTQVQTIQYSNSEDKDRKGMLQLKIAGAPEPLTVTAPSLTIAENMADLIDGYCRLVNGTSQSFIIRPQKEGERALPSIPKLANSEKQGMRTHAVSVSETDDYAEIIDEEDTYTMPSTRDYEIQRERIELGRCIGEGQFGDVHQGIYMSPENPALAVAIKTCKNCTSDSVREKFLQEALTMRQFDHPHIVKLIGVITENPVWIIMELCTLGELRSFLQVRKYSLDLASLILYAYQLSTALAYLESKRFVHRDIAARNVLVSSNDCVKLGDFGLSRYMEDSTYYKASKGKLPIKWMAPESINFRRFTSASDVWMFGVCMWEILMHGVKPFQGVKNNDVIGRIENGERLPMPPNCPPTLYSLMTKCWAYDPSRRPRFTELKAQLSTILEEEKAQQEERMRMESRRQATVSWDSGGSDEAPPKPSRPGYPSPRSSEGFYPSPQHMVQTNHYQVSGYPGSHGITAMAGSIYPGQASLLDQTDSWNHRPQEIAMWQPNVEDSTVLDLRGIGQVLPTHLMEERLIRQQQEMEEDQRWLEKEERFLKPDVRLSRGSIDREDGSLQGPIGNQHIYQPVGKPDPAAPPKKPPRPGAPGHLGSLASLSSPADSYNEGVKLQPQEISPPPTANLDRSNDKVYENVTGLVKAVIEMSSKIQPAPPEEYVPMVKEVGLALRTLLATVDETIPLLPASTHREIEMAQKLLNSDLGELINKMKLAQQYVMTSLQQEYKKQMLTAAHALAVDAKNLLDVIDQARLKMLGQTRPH
compound,measurement,setting,value
O=C1NC(=O)c2c1c1c3ccccc3[nH]c1c1[nH]c3cc(Br)ccc3c21,residual activity,[1],98%
same,residual activity,[2],106%
same,residual activity,[3],101%
same,residual activity,[4],107% (inactive)
same,residual activity,[5],83%
same,residual activity,[6],102%
same,residual activity,[7],93%
same,residual activity,[8],95%
same,residual activity,[9],83%
same,residual activity,[10],98%
